# Out of some 13,000 compounds screened, about 3,200 (25%) showed an effect of 50% or more. The list shows a part of the results.
# System: P. falciparum stage V gametocytes
# Parameters: BacTiter-Glo ATP luminescence viability of purified stage V gametocytes in 384-well plates, per cent inhibition versus DMSO
# Conditions: 48 h, 5 µM; inhibitor
row,SMILES,% Inhibition [%]
1,Cc1cc(N)c2cc(NC(=O)c3cccc4ccccc34)ccc2n1 [TCMDC-139378],63.27
2,COc1ccc(NS(=O)(=O)c2ccc(C(=O)Nc3ccc(OC(F)(F)F)cc3)cc2)cc1N1CCN(CC2CC2)CC1 [TCMDC-136298],-1.186
3,COc1ccc(CNCCc2cccs2)cc1-c1ccc(S(=O)(=O)NCCN2CCCC2)s1 [TCMDC-132477],85.27
4,Cc1ccc(NC(=O)N2CCCN(CCCCCNC(=O)/C=C/c3ccc(Cl)c(Cl)c3)CC2)cc1C [TCMDC-135747],-47.01
5,COc1ccccc1C1CCN(C2CCC(NC(=O)/C=C/c3cc(F)cc(F)c3)CC2)CC1 (stereo not shown) [TCMDC-133492],-91.94
6,CCCc1ccc(NC(=O)c2ccc(CN3CCCN(Cc4ccc(OC)cc4)CC3)cc2)cc1 [TCMDC-136422],91.61
7,CN(Cc1ccc(NC(=O)NC2CCN(C(=O)/C=C/c3ccc(Cl)c(Cl)c3)CC2)cc1)C1CCOCC1 [TCMDC-140523],15.53
8,CCCCCNc1nc2nc(N)nc(N)c2nc1-c1ccccc1 [TCMDC-141983],-14.59
9,c1ccc2c(c1)ncn2-c1ccnc(Nc2ccncc2)n1 [TCMDC-138908],15.51
10,CCN(CC)CCCCNc1cc(-c2[nH]c(-c3c(Cl)cccc3Cl)nc2-c2ccc3cc(OC)ccc3c2)ccn1 [TCMDC-141249],85.02
11,COc1ccc(C2(CNCC(O)c3cccc([N+](=O)[O-])c3)CCCCC2)cc1OC (stereo not shown) [TCMDC-125753],32.79
12,O=C(Nc1ccc(Cn2nc(Cl)c(N3CCNCC3)cc2=O)cc1)Nc1ccc(-c2ccccc2)cc1 [TCMDC-141700],-30.94
13,O=S(=O)(c1ccc(OCc2ccc(Cl)cc2)cc1)c1cc2c(cc1O)CCN(C1CCC1)CC2 [TCMDC-135997],28.22
14,COc1ccc(CCN(C)CCCCNC(=O)c2ccc(NC(=O)c3ccc(Cl)cc3)cc2)c(OC)c1 [TCMDC-138506],49.32
15,CC(C)(C)c1cc(C(=O)Nc2cccnc2)cc(C(=O)Nc2cccnc2)c1 [TCMDC-125788],-16.11
16,COc1cccc(C(O)CNc2ccnc(Nc3ccc(Cl)cc3)n2)c1 (stereo not shown) [TCMDC-136575],5.772
17,OC(COCc1ccc(-c2ccccc2)cc1)CN1CCCCC1 (stereo not drawn) [TCMDC-132069],-30.91
18,CCOC(=O)c1ccc(COc2ccc(C)nc2)cc1 [TCMDC-131377],0.9057
19,CN1CCC(COC(=O)C(O)(c2ccccc2)c2ccccc2)C1 (stereo not shown) [TCMDC-131375],2.294

row,SMILES,% Inhibition [%]
1,O=C(/C=C/c1ccc([N+](=O)[O-])cc1)N1CCC(NS(=O)(=O)c2cccc(C(F)(F)F)c2)CC1 [TCMDC-139443],-15.57
2,CC(=O)Nc1ccc2[nH]cc(C3CCN(CC4CCC(NC(=O)/C=C/c5ccc(Cl)c(Cl)c5)CC4)CC3)c2n1 (stereo not shown) [TCMDC-140114],6.04
3,O=C(O)C(F)(F)F.O=C1CCCN1CCCNCc1ccc(-c2ccc(-c3nc4cc(F)ccc4[nH]3)cc2)cc1 [TCMDC-132759],-31.18
4,CCc1ccc(NC(=O)N(CCCN2CCN(C)CC2)Cc2csc(-c3ccc(CNCc4ccccc4)cc3)n2)cc1 [TCMDC-141641],9.107
5,CN(C)CCCOc1ccc(CNCc2cccc(Oc3ccc(Cl)cc3)c2)cc1 [TCMDC-140101],61.18
6,CN1CCC(C(=O)Nc2cccc(-c3ccc(-c4nc5ccc(C(F)(F)F)cc5[nH]4)cc3)c2)CC1 [TCMDC-132190],21.59
7,CCOc1cc(C(=O)NCCc2ccc(Cl)c(Cl)c2)ccc1-c1nc2ccc(Cl)cc2[nH]1 [TCMDC-140905],-12.3
8,COc1ccc2nccc(N3CCC(CCNCc4ccc5c(n4)NC(=O)CO5)CC3)c2c1.Cl [TCMDC-141904],-28.1
9,O=C(C=Cc1ccc(Cl)c(Cl)c1)NCCCCCN1CCC(CCCNC(=O)/C=C/c2ccccc2)CC1 [TCMDC-139571],-9.203
10,CCC(C)NS(=O)(=O)c1ccc2nc(Nc3ccc(C)c(Cl)c3)n(C(C)C(C)C)c2c1 (stereo not shown) [TCMDC-134310],-65.92
11,Cc1cccc(C)c1OC(=O)CSc1nnc(-c2ccccc2O)o1 [TCMDC-125733],-18.5
12,COc1cc2nc(NCCCN3CCCCC3)nc(NCc3ccccc3)c2cc1OC [TCMDC-132012],112.9
13,CCCCOC(=O)c1ccc(NC(=O)Nc2ccc(Cn3ncc(N4CCCNCC4)c(Cl)c3=O)cc2)cc1 [TCMDC-133323],-2.086
14,COc1ccc(/C=C/C(=O)NCCCCCN2CCC(c3c[nH]c4ccccc34)CC2)cc1O [TCMDC-139754],-52.52
15,CC(C)CCCC(C)(C)NC[C@@H](O)[C@H](Cc1ccccc1)NC(=O)c1cc(NC(C)C)cc(N2CCCCS2(=O)=O)c1F [TCMDC-135540],50.35
16,CCCN1CCN(c2ccccc2NS(=O)(=O)c2ccc(C(=O)Nc3ccc(Cl)cc3)cc2)CC1 [TCMDC-136350],1.888
17,O=C(Cc1ccc(NC(=O)c2ccc(O)c(-c3ccc(Cl)c(Cl)c3)c2)cc1)NCCc1ccc(Cl)c(Cl)c1 [TCMDC-140873],3.533
18,O=C(Nc1ccc(OC2CCN(Cc3ccsc3)CC2)c(Cl)c1)c1cccs1 [TCMDC-133740],-2.262

# — article PMC4552634, “A New Set of Chemical Starting Points with Plasmodium falciparum Transmission-Blocking Potential for Antimalarial Drug Discovery” (PLoS ONE, 2015)
